This passage reports binding signal results from PMC7862700, “An all-to-all approach to the identification of sequence-specific readers for epigenetic DNA modifications on cytosine”.

Common to all, as to test: DAPPL (digital affinity profiling via proximity ligation, sequencing); 10 mM Tris-HCl pH 7.5, 50 mM NaCl, 1 mM DTT, 4% glycerol, room temperature, 30 min; GST-TFs on glutathione beads, 16-mer random dsDNA library, 0.1% formaldehyde crosslink after washing; high values mean tight binding
What all share (conditions): protein: recombinant; tags: N-terminal GST; dsDNA, one strand shown

The target of one test is T1, ERF (Homo sapiens, UniProt P50548 1-548).
T1 sequence: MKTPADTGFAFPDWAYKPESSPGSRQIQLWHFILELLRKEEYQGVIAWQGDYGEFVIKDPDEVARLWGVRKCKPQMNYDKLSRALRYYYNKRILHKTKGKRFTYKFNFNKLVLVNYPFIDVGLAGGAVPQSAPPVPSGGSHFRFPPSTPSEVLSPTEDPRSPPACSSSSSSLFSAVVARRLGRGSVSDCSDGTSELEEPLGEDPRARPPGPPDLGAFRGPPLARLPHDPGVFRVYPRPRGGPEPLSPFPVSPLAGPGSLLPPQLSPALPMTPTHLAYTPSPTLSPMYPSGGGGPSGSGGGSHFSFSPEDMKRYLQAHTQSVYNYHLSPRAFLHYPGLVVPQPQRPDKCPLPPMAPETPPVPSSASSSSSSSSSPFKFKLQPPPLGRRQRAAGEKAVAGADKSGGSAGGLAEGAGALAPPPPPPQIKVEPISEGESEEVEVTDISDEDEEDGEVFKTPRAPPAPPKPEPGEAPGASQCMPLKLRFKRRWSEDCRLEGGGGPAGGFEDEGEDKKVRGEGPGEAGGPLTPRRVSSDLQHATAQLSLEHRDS
In a few lines: (§1)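 In yeast, human transcription factors were expressed with a GST fusion, then pulled down on glutathione beads and given DNA barcodes. Pooled with a tag-only sample, they were exposed to 200 nmole of a 16-mer random double-stranded DNA library (Tris/NaCl/DTT/glycerol buffer, room temperature, 30 min), washed, crosslinked with 0.1% formaldehyde, proximity-ligated using BsaI/T4 ligase for 1 h at 37 °C, PCR-amplified and read on an Illumina NextSeq500. Each hexamer's frequency of reads for a factor, divided by the matching frequency for the tag-only sample, gives the binding signal.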

A further test deals with T2, ETV3L (Homo sapiens, UniProt Q6ZN32 1-361).
T2 sequence: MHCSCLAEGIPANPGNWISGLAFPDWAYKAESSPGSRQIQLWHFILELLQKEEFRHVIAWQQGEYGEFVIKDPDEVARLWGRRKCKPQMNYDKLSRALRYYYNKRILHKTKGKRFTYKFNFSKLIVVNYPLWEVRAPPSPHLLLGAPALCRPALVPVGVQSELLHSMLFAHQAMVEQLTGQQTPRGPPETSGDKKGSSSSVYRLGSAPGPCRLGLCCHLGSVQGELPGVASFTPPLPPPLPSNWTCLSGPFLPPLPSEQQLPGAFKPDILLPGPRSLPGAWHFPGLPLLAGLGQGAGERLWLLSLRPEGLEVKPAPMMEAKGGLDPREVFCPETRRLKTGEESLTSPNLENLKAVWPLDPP
In a few lines: as §1

Another test has as its target T3, ETS2 (Homo sapiens, UniProt P15036 1-469).
T3 sequence: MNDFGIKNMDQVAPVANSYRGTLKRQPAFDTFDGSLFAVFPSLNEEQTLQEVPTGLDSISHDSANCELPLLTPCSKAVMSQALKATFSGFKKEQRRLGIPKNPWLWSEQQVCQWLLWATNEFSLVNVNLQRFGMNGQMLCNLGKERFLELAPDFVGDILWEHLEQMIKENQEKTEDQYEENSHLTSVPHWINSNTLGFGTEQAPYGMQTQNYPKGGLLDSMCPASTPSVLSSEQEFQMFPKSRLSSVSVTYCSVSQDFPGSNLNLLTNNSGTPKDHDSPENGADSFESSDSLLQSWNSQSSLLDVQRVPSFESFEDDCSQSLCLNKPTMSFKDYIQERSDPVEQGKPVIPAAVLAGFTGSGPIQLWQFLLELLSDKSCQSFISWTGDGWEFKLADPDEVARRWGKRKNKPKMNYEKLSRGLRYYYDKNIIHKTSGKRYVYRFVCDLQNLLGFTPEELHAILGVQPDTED
In outline:
as §1

In another test the target is T4, SPDEF (Homo sapiens, UniProt O95238 1-335).
T4 sequence: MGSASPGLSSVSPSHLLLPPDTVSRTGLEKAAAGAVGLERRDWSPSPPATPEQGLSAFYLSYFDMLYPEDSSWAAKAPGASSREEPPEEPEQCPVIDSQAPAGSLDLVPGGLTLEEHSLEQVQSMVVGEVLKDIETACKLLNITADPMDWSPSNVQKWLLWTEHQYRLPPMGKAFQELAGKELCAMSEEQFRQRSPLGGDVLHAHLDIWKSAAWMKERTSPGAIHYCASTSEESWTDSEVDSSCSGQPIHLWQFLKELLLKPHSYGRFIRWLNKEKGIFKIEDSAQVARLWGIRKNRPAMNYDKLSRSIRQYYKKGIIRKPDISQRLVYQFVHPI
In a few lines: as §1

Another test deals with T5, ETV7 (Homo sapiens, UniProt Q9Y603 1-341).
T5 sequence: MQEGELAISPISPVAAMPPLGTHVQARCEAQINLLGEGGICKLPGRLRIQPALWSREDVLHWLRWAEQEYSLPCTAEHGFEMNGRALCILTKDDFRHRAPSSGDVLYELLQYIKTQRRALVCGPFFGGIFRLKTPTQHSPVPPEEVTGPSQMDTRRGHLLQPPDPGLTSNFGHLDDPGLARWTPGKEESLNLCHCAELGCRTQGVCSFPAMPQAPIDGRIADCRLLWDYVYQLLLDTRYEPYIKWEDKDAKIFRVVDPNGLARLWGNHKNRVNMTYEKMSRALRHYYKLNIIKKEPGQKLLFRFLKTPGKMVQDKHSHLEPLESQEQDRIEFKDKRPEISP
In outline:
as §1

A further test concerns the target T6, ELF5 (Homo sapiens, UniProt Q9UKW6-2 1-255).
T6 sequence: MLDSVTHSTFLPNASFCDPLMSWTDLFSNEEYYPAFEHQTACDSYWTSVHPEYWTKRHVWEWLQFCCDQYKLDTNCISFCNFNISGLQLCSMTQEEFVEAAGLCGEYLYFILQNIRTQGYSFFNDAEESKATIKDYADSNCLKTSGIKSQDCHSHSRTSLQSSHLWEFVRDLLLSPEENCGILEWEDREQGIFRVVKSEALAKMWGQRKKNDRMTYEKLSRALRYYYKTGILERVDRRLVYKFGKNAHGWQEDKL
In a few lines:
as §1

Another test addresses T7, ETV3 (Homo sapiens, UniProt P41162-2 1-143).
T7 sequence: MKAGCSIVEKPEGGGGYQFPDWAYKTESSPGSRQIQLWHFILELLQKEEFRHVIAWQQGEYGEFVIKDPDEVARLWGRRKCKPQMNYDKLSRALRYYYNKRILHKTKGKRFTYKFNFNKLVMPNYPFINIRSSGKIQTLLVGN
In outline:
as §1

In another test the target is ETV6 (Homo sapiens, UniProt P41212 1-452). In outline: as §1
Chain of ETV6 (P41212 whole entry): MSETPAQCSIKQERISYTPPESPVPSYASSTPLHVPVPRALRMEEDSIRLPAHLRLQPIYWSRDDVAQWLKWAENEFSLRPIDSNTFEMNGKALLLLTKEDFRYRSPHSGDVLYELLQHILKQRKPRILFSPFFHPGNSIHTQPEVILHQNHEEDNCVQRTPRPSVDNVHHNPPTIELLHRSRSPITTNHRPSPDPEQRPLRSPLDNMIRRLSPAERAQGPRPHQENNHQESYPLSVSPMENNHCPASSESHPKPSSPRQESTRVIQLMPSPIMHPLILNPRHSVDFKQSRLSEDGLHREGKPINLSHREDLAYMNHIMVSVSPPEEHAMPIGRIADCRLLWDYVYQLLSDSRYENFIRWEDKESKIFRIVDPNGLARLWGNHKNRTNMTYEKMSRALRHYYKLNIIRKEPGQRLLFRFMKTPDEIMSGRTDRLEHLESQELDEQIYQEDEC

As to CGGTTT, the binding signal with ERF is 1.23 fold enrichment (6-mer frequency, TF over GST control); with ETV3L it was 1.14 fold enrichment (6-mer frequency, TF over GST control); in the test with ETS2, 1.2 fold enrichment (6-mer frequency, TF over GST control); in the test with SPDEF, 1.36 fold enrichment (6-mer frequency, TF over GST control); with ETV7, 1.2 fold enrichment (6-mer frequency, TF over GST control); with ELF5, 1.31 fold enrichment (6-mer frequency, TF over GST control). Also, the binding signal with ETV3 is 1.22 fold enrichment (6-mer frequency, TF over GST control); with ETV6 it was 1.23 fold enrichment (6-mer frequency, TF over GST control).

Regarding TGCGAC, the binding signal is 1.22 fold enrichment (6-mer frequency, TF over GST control) with ERF; 1.32 fold enrichment (6-mer frequency, TF over GST control) in the test with ETV3L; 1.19 fold enrichment (6-mer frequency, TF over GST control) with ETS2; 1.15 fold enrichment (6-mer frequency, TF over GST control) with SPDEF; 1.29 fold enrichment (6-mer frequency, TF over GST control) with ETV7; 1.2 fold enrichment (6-mer frequency, TF over GST control) in the test with ELF5. The binding signal is 1.27 fold enrichment (6-mer frequency, TF over GST control) with ETV3 and 1.28 fold enrichment (6-mer frequency, TF over GST control) with ETV6.

As to TGACTC, the binding signal with ERF is 1.21 fold enrichment (6-mer frequency, TF over GST control); in the test with ETV3L it was 1.21 fold enrichment (6-mer frequency, TF over GST control); in the test with ETS2, 1.38 fold enrichment (6-mer frequency, TF over GST control); with SPDEF, 1.27 fold enrichment (6-mer frequency, TF over GST control); with ETV7, 1.41 fold enrichment (6-mer frequency, TF over GST control); with ELF5, 1.28 fold enrichment (6-mer frequency, TF over GST control). For the same sequence, the binding signal is 1.32 fold enrichment (6-mer frequency, TF over GST control) with ETV3 and 1.28 fold enrichment (6-mer frequency, TF over GST control) with ETV6.

In the case of GTTCCG, the binding signal is 1.74 fold enrichment (6-mer frequency, TF over GST control) in the test with ERF; 1.93 fold enrichment (6-mer frequency, TF over GST control) with ETV3L; 1.98 fold enrichment (6-mer frequency, TF over GST control) with ETS2; 2.25 fold enrichment (6-mer frequency, TF over GST control) in the test with SPDEF; 1.67 fold enrichment (6-mer frequency, TF over GST control) in the test with ETV7; 2.5 fold enrichment (6-mer frequency, TF over GST control) with ELF5. Moreover, the binding signal was 2.17 fold enrichment (6-mer frequency, TF over GST control) with ETV3 and 1.9 fold enrichment (6-mer frequency, TF over GST control) with ETV6.

For CCCTCT, the binding signal is 1.41 fold enrichment (6-mer frequency, TF over GST control) with ERF; 1.3 fold enrichment (6-mer frequency, TF over GST control) with ETV3L; 1.36 fold enrichment (6-mer frequency, TF over GST control) with ETS2; 1.17 fold enrichment (6-mer frequency, TF over GST control) with SPDEF; 1.27 fold enrichment (6-mer frequency, TF over GST control) in the test with ETV7; 1.29 fold enrichment (6-mer frequency, TF over GST control) with ELF5. Further, the binding signal with ETV3 is 1.4 fold enrichment (6-mer frequency, TF over GST control); with ETV6, 1.31 fold enrichment (6-mer frequency, TF over GST control).

With TCTGTA, the binding signal was 1.16 fold enrichment (6-mer frequency, TF over GST control) with ERF; 1.24 fold enrichment (6-mer frequency, TF over GST control) in the test with ETV3L; 1.27 fold enrichment (6-mer frequency, TF over GST control) in the test with ETS2; 1.26 fold enrichment (6-mer frequency, TF over GST control) with SPDEF; 1.03 fold enrichment (6-mer frequency, TF over GST control) with ETV7; 1.17 fold enrichment (6-mer frequency, TF over GST control) with ELF5. In addition, the binding signal in the test with ETV3 was 1.25 fold enrichment (6-mer frequency, TF over GST control); with ETV6, 1.18 fold enrichment (6-mer frequency, TF over GST control).

As to TGCAAC, the binding signal with ERF was 1.31 fold enrichment (6-mer frequency, TF over GST control); in the test with ETV3L, 1.28 fold enrichment (6-mer frequency, TF over GST control); with ETS2, 1.28 fold enrichment (6-mer frequency, TF over GST control); with SPDEF it was 1.37 fold enrichment (6-mer frequency, TF over GST control); with ETV7 it was 1.19 fold enrichment (6-mer frequency, TF over GST control); with ELF5, 1.23 fold enrichment (6-mer frequency, TF over GST control). Besides, the binding signal was 1.32 fold enrichment (6-mer frequency, TF over GST control) with ETV3 and 1.35 fold enrichment (6-mer frequency, TF over GST control) in the test with ETV6.

Regarding CACCCG, the binding signal is 1.25 fold enrichment (6-mer frequency, TF over GST control) with ERF; 1.32 fold enrichment (6-mer frequency, TF over GST control) with ETV3L; 1.19 fold enrichment (6-mer frequency, TF over GST control) with ETS2; 1.28 fold enrichment (6-mer frequency, TF over GST control) in the test with SPDEF; 1.15 fold enrichment (6-mer frequency, TF over GST control) with ETV7; 1.19 fold enrichment (6-mer frequency, TF over GST control) with ELF5. Also, the binding signal in the test with ETV3 was 1.25 fold enrichment (6-mer frequency, TF over GST control); in the test with ETV6, 1.11 fold enrichment (6-mer frequency, TF over GST control).
